# Measured values: ChEMBL document CHEMBL1157539, “Thousands of chemical starting points for antimalarial lead identification” (Nature, 2010)
# How the values were obtained:
# Type in all cases: functional
# Plasmodium falciparum [1] = assay: GSK_TCMDC: Inhibition of Plasmodium falciparum 3D7 in whole red blood cells, using parasite LDH activity as an index of growth. Test compounds present at 2uM
# Plasmodium falciparum [2] = assay: GSK_TCMDC: Inhibition of Plasmodium falciparum Dd2 in whole red blood cells, using parasite LDH activity as an index of growth. Test compounds present at 2uM
# HepG2 = assay: GSK_TCMDC: Percent inhibition of human HepG2 cell line. Test compounds present at 10uM.
Structure (SMILES),Inhibition (Plasmodium falciparum [1]) [%],Inhibition (Plasmodium falciparum [2]) [%],Inhibition (HepG2) [%]
COc1ccc(O)c(-c2sc(N=C(N)N)nc2-c2ccccc2)c1,100,96,2
N#Cc1ccc(-c2ccc(C(=O)NCCCCN3CC=C(c4ccc5c(c4OCC4CC4)CCCC5)CC3)cc2)cc1,100,83,22
COc1ccc(C2CC(=O)C3=C(C2)NC(C)=C(C(=O)OC(C)C)C3c2cccc(O)c2)cc1OC (centres undefined),100,85,0
COC(=O)c1ccc2c(-c3nc4ccc(OC)cc4[nH]3)c[nH]c2c1,95,31,0
O=C(Nc1cccc(CN2CCN(Cc3ccc(O)cc3)CC2)c1)c1ccc(-c2ccccc2)cc1.O=C(O)C(F)(F)F,100,67,40
C=CCN1C(=O)C(C(C)=O)=C(O)C1c1ccccc1 (centres undefined),93,97,41
O=C(O)C(F)(F)F.Oc1ccc(CCNc2nc(NCCCOc3cccc(-c4ccccc4)c3)nc(N3CCNCC3)n2)cc1,89,14,40
Cl.c1ccc(-c2cc(NCCCCNc3cc(-c4ccccc4)nc4ccccc34)c3ccccc3n2)cc1,100,97,70
COc1ccccc1CCNc1ncnc2c1[nH]c1ccc(F)cc12,95,68,49
COc1ccc(CN2CCC(CNCCc3c(Cl)cccc3Cl)CC2)cc1.O=C(O)C(F)(F)F,98,69,45
CCNc1cc(C(=O)N[C@@H](Cc2ccccc2)[C@H](O)CNC(C)(C)Cc2cccc(OC)c2)cc(N2CCCC2=O)c1.O=CO,99,97,7
CCN(CC)/C(=N/C(=N)Nc1ccc(Cl)cc1)NCCCCCCCCN/C(=N\C(=N)Nc1ccc(Cl)cc1)N(CC)CC,99,94,10
CC(C)n1ncc2c(C(=O)N3CCCC4CCCCC43)cc(C3CC3)nc21 (centres undefined),99,92,7
CCn1ccc2c(N3CCCCS3(=O)=O)cc(C(=O)N[C@@H](Cc3ccccc3)[C@H](O)CNC(C)(C)c3cccc(C(F)(F)F)c3)cc21,97,98,6
CCCCCCCN1CCC(CCNc2ccnc3ccc(OC)cc23)CC1,84,86,5
CCN(CCCN1CCCCC1)c1cc(C)nc(Nc2ccc(C(F)(F)F)cc2)n1.O=C(O)C(F)(F)F,100,99,26
O=C(O)C(F)(F)F.Oc1ccc(CCNc2nc(NCc3cccc(-c4cc(C(F)(F)F)ccc4Cl)c3)nc(N3CCNCC3)n2)cc1,90,8,33
Cc1nn(C)cc1C(C)Nc1nncc(-c2ccc(C(F)(F)F)cc2)n1 (centres undefined),100,99,0
Br.Cc1ccc2ccccc2c1CCCON1C(=N)N=C(N)NC1(C)C,95,97,65
O=C(/C=C/c1ccc(Cl)c(Cl)c1)N1CCC(CCN2CCC(c3nc4cc(O)ccc4[nH]3)CC2)CC1,100,60,42
CCOC(=O)N(C)/N=C/[C@H](CCc1ccccc1)NC(=O)[C@H](CC(C)C)NC(=O)c1cc2cccc(OC)c2o1,86,70,2
COc1ccc(N(C)Cc2cnc3nc(N)nc(N)c3n2)cc1,98,0,15
O=C(Nc1cccc(-c2ccc(-c3nc4cc(F)ccc4[nH]3)cc2)c1)c1csnn1,94,31,22
CCCCCCCN1CCC(CC(=O)Nc2ccnc3ccc(OC)cc23)CC1,97,52,15
Cc1sc(NC(=O)c2ccc([N+](=O)[O-])cc2Cl)c(C(N)=O)c1C,94,2,2
O=C(NC1CCC(N2CCN(c3cccc(C(F)(F)F)c3)CC2)CC1)c1cc2ccccc2[nH]1 (centres undefined),99,22,23
CN(C)CCNC(=O)[C@H](CC1CCCCC1)NC(=O)c1ccc(O)c(-c2ccc(Cl)c(Cl)c2)c1,98,97,0
COc1ccc2nccc([C@@H](O)CN3CCC(NC(=O)c4ccc(Cl)c(OC)c4)CC3)c2c1,87,28,26
